Only some compounds are listed: those with a hit (about 0.86% of all), similar ones and a draw of the others.
TAR Tat displ = TAR RNA-Tat peptide displacers, HIV-1, primary screen, biochemical, FRET, FAM/TAMRA-labeled Tat; z-score (concentration not given with the values); HIV-1 TAR RNA, Tat peptide displacement FRET; stronger effect = higher value; 0.6% of 100,000 active; active means z-score of 3 or more in at least 2 runs
CDC25B CDK2 inh = primary biochemical HTRF screen for blockers of M-phase inducer phosphatase 2 binding to CDK2/cyclin A. P30305+P24941. HTRF CDC25B-CDK2/CyclinA binding, anti-His/anti-Flag; stronger effect = higher value. z-score (no concentration beside the values). 0.72% of 94,000 active. AID 1259370, 2018; in the data active means z-score above about 3.2
* marks the source's active call; other numbers are inactive results.

`CC1CCN(Cc2c(O)ccc3c2oc(=O)c2ccccc23)CC1` gave TAR Tat displ 0.26 and CDC25B CDK2 inh -2.32.
`O=C1C=C(NCCc2ccccc2)CC(c2ccco2)C1` (configuration not stated) gave TAR Tat displ 24* and CDC25B CDK2 inh -0.39.
O=C(CS(=O)(=O)c1ccc(F)cc1)Nc1nc(-c2cccs2)cs1 was read as TAR Tat displ 1.19.
For COc1ccc(Cl)cc1Nc1ncnc2sc(C(=O)O)c(C)c12 the results were TAR Tat displ 3.89*.
For CCOC(=O)c1ccc(N2CSC3=C(C#N)C(c4ccc(SC)cc4)CC(=O)N3C2)cc1 (configuration not stated) the results were TAR Tat displ -2.3 and CDC25B CDK2 inh 5.1*.
Screening Cc1ccc2c(=O)cc(C(=O)N(Cc3ccc(F)cc3)C3CCS(=O)(=O)C3)oc2c1C (configuration not stated) returned TAR Tat displ -1.82 and CDC25B CDK2 inh -2.63.
CCn1nc(-c2ccccc2Br)nc2c(=O)n(C)c(=O)nc1-2 was read as TAR Tat displ 0.43 and CDC25B CDK2 inh 11.5*.
`CCCc1cc(=O)n2[nH]c(-c3ccco3)nc2n1` gave TAR Tat displ 1.27.
Cc1cccc(-c2nc3sc(C)cc3c(=O)o2)c1 was read as TAR Tat displ 1.3 and CDC25B CDK2 inh 7.59*.
For Cn1c(C(=O)NCc2ccccc2Br)cc2oc3ccccc3c21 the results were TAR Tat displ -0.04 and CDC25B CDK2 inh 10.1*.
Screening CCOc1ccc(CN(CCc2ccc3c(c2)OCO3)Cc2cccnc2)cc1 returned TAR Tat displ 0.9 and CDC25B CDK2 inh 15.8*.
For COc1cccc(C2Nc3cccc4cccc(c34)N2)c1O the results were TAR Tat displ 21.9* and CDC25B CDK2 inh 0.43.
Screening COC(=O)CSc1nc2sc3c(c2c(=O)n1-c1ccccc1)CCCC3 returned TAR Tat displ 2.59 and CDC25B CDK2 inh -0.08.
`CCc1ccc(Oc2c(C(F)(F)F)oc3c(CN4CCOCC4)c(O)ccc3c2=O)cc1` gave TAR Tat displ 0.41 and CDC25B CDK2 inh 1.09.
`O=C(NNc1c(Cl)cncc1Cl)C(c1ccccc1)c1ccccc1` gave CDC25B CDK2 inh -1.19.
For CCOc1ccccc1NC(=O)c1cnc2scc(C)n2c1=O the results were CDC25B CDK2 inh -2.58.
Screening COc1cc2c(NC3CCN(C(C)C)CC3)nc(C3CCCCC3)nc2cc1OCCCN1CCCC1 returned TAR Tat displ 0.21.
Screening Cc1ccc(SCC(=O)OCc2cc(=O)n3nc(-c4cccs4)sc3n2)cc1 returned TAR Tat displ 0.74.
CSc1sc(C(=O)NC(=O)Nc2ccc(Cl)cc2)c2c1-c1nocc1CC2 was read as CDC25B CDK2 inh 12.8*.
CCSc1ncc2c(=O)n(CC(=O)Nc3ccc(F)cc3F)cnc2n1 was read as TAR Tat displ 0.75.
Screening Cc1nn2c(=O)c(NC(=O)c3ccccc3C)cnc2s1 returned TAR Tat displ 0.28 and CDC25B CDK2 inh 0.06.
For NC(=O)CCc1nc(-c2cccs2)no1 the results were TAR Tat displ 1.25 and CDC25B CDK2 inh -1.56.
Screening CN(C(=O)c1nn(C)c2c1CSc1ccccc1-2)c1ccc(Br)cc1 returned TAR Tat displ 0.78 and CDC25B CDK2 inh -0.66.
Screening O=C(c1ccco1)N1CCN(C(=O)c2c3c(nc4ccccc24)C(=O)N(C2CCCCC2)C3)CC1 returned TAR Tat displ 1.44.
Cc1ccc(-c2nc(C)c(CCNS(=O)(=O)c3ccc4ccccc4c3)s2)cc1 was read as TAR Tat displ 1.17.
Screening CCOc1ccc2ncc(S(=O)(=O)c3ccccc3)c(Nc3ccc4c(c3)OCCO4)c2c1 returned TAR Tat displ -1.9 and CDC25B CDK2 inh -0.61.
`CC(=O)Oc1cc(-c2coc3cc(OC(C)=O)c(OC(C)=O)c(OC(C)=O)c3c2=O)cc(OC(C)=O)c1OC(C)=O` gave TAR Tat displ 24.8*.
`CN(C1CCCCC1)S(=O)(=O)N1CCCC(C(=O)N2CCN(c3ccccc3F)CC2)C1` (configuration not stated) gave TAR Tat displ 1.56.
For Cc1cccc(CSc2nc3c(c(=O)[nH]2)C(c2cccc(F)c2F)CC(=O)N3)c1 (configuration not stated) the results were TAR Tat displ 0.8 and CDC25B CDK2 inh -0.76.
For Cc1ccc2c(=O)cc(C(=O)N(Cc3ccc(C(C)C)cc3)C3CCS(=O)(=O)C3)oc2c1C (configuration not stated) the results were TAR Tat displ -0.93 and CDC25B CDK2 inh -1.3.
`N#CC1=C2SCN(Cc3ccccc3)CN2C(=O)CC1c1cccc(Br)c1` (configuration not stated) gave TAR Tat displ -0.65 and CDC25B CDK2 inh 2.93.
Cc1ccc(S(=O)(=O)CCN(Cc2cccnc2)C(=O)c2ccccc2)cc1 was read as CDC25B CDK2 inh -1.48.
Screening O=c1ccc(-c2ccc(S(=O)(=O)Nc3ccc(Br)cc3F)o2)n[nH]1 returned TAR Tat displ 18.2*.
